B1: unnamed (peptide)
chain: KDKKTKPTPPPKPSH

Target: SpBzz1-D2
Assay: SPOT peptide array binding signal intensity (averaged, normalized) (arbitrary units (background-subtracted, floor 0; scale differs between SH3 domains)); higher = stronger binding of the SH3 domain to the peptide
How it was run: (§1)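 Spot intensities were captured after detection with anti-GST antibody, an HRP-linked anti-mouse secondary and luminol, and quantified with Genespotter. The probes were GST-fused SH3 domains from four yeast species, produced in E. coli BL21(DE3), purified on glutathione Sepharose and incubated at 10 μg/ml overnight at 4°C on cellulose-bound synthetic 15-mer peptides with cysteines replaced by serines. Binding signal is the normalized, background-subtracted spot intensity averaged over replicates, and its arbitrary units differ between domains.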

Row | Binder | SPOT peptide array binding signal intensity
1 | B1 | ≤ 0

Target: SpCyk3
Assay: as above
How it was run: as §1

Row | Binder | SPOT peptide array binding signal intensity
2 | B1 | ≤ 0

Target: SpHof1
Assay: as above
How it was run: as §1

Row | Binder | SPOT peptide array binding signal intensity
3 | B1 | 5.5

Target: SpHof1-2
Assay: as above
How it was run: as §1

Row | Binder | SPOT peptide array binding signal intensity
4 | B1 | 5.5

Target: SpHof1-3
Assay: as above
How it was run: as §1

Row | Binder | SPOT peptide array binding signal intensity
5 | B1 | 67.8

Target: SpHse1
Assay: as above
How it was run: as §1

Row | Binder | SPOT peptide array binding signal intensity
6 | B1 | 9.25

Target: SpLsb1
Assay: as above
How it was run: as §1

Row | Binder | SPOT peptide array binding signal intensity
7 | B1 | 70.5

Target: SpLsb4
Assay: as above
How it was run: as §1

Row | Binder | SPOT peptide array binding signal intensity
8 | B1 | ≤ 0

Target: SpMyo1
Assay: as above
How it was run: as §1

Row | Binder | SPOT peptide array binding signal intensity
9 | B1 | 2

Target: SpNbp2
Assay: as above
How it was run: as §1

Row | Binder | SPOT peptide array binding signal intensity
10 | B1 | 31

Target: SpPex13
Assay: as above
How it was run: as §1

Row | Binder | SPOT peptide array binding signal intensity
11 | B1 | 9

Target: SpRvs167
Assay: as above
How it was run: as §1

Row | Binder | SPOT peptide array binding signal intensity
12 | B1 | 2

Target: SpSla1-D1-D2
Assay: as above
How it was run: as §1

Row | Binder | SPOT peptide array binding signal intensity
13 | B1 | 1.5

Target: SpSla1-D3
Assay: as above
How it was run: as §1

Row | Binder | SPOT peptide array binding signal intensity
14 | B1 | ≤ 0
